# Measurements reported in PubChem BioAssay (EPA / NIEHS).
# Inconclusive results are not listed. Active and inactive are the calls of the source. Rule for the calls, unless noted: active = hit-call score of the fitted dose curve at least 0.9, where 1 is the maximum; inconclusive = response in the unintended direction; inactive = score below 0.9.
# Columns and labels:
# [1] = biological target: Hepatocyte nuclear factor 3-beta (Homo sapiens) (UniProt Q9Y261); test: ATG_FoxA2_CIS: Attagene CIS-FACTORIAL HepG2 Assay for human Forkhead box A2 (FOXA2) (AID 2282942; active = hit-call score of the fitted dose curve at least 0.9, where 1 is the maximum; inactive = score below 0.9); details: HepG2 cis-reporter transcription factor activity, 24 h; actives raise or lower the signal
# Sequence of Hepatocyte nuclear factor 3-beta (Homo sapiens) (Q9Y261 whole entry, looked up): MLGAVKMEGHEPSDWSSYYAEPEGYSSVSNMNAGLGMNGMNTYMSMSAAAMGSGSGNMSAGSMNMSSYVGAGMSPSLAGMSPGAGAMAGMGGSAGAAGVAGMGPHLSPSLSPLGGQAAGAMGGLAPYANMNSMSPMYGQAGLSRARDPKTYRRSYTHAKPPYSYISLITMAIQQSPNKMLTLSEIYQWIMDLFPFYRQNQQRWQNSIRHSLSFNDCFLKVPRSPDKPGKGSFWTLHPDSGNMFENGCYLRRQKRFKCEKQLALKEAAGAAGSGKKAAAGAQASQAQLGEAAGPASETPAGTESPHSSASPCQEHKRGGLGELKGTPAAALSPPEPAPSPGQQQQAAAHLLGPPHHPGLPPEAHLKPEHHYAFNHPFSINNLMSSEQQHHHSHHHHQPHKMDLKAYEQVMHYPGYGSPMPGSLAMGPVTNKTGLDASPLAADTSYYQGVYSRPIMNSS
# Method in brief: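 Endogenous transcription factor activity is captured via cis-element-driven reporter transcripts in transfected HepG2. Total RNA taken at 24 h post-dosing; labelled RT-PCR products resolved by capillary electrophoresis. Gain or loss fitted versus DMSO.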
# [2] = ATG_GLI_CIS: Attagene CIS-FACTORIAL HepG2 Assay for human Zinc Finger Protein GLI1 (AID 2282945; active = hit-call score of the fitted dose curve at least 0.9, where 1 is the maximum; inactive = score below 0.9); details: HepG2, Attagene cis-factorial reporter mRNA, GLI element; actives raise or lower the signal
# Method in brief: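 HepG2 cells transiently transfected with cis-promoter multiplexed reporter units report endogenous transcription factor activity. After 24 h chemical exposure, reporter mRNA was quantified by RT-PCR, 6-FAM labelling, HpaI digestion and capillary electrophoresis, with bidirectional fitting against DMSO.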
# [3] = ATG_GRE_CIS: Attagene CIS-FACTORIAL HepG2 Assay for human Glucocorticoid Response Elements (GRE) (AID 2282947; active = hit-call score of the fitted dose curve at least 0.9, where 1 is the maximum; inactive = score below 0.9); details: HepG2 GRE cis-reporter, Attagene multiplex mRNA; actives raise or lower the signal
# Method in brief: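 Cells (HepG2) bearing transfected cis-promoter reporter transcription units were treated with chemical for 24 hours. Reporter mRNA was measured via RT-PCR with capillary electrophoresis, and activity was fitted in both directions relative to DMSO.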
# [4] = ATG_M_32_CIS: Attagene CIS-FACTORIAL HepG2 Assay for M32 Transcription Factor (Internal Marker) (AID 2282949; active = hit-call score of the fitted dose curve at least 0.9, where 1 is the maximum; inactive = score below 0.9;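 note: background control marker of the multiplexed CIS panel rather than a real target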); details: HepG2 Attagene cis-factorial M32 reporter, mRNA; actives raise or lower the signal
# Method in brief: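 HepG2 transfectants (cis-regulated reporter transcription units) dosed 24 h. Reporter mRNA by RT-PCR plus CE, analysed as gain or loss relative to DMSO.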
# [5] = ATG_MRE_CIS: Attagene CIS-FACTORIAL HepG2 Assay for human Metal Responsive Element (MRE) (AID 2282954; active = hit-call score of the fitted dose curve at least 0.9, where 1 is the maximum; inactive = score below 0.9); details: HepG2 MRE cis-reporter transcription, Attagene multiplex; actives raise or lower the signal
# Method in brief: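 Cells were transfected with cis-promoter reporter transcription units, then dosed for 24 h. RNA was reverse-transcribed, amplified, fluorescently labelled and resolved by capillary electrophoresis, and activity was fitted in both directions relative to DMSO.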
# [6] = ATG_RORE_CIS: Attagene CIS-FACTORIAL HepG2 Assay for human RAR-related Orphan Receptor Element (RORE) (AID 2282959; active = hit-call score of the fitted dose curve at least 0.9, where 1 is the maximum; inactive = score below 0.9); details: HepG2 Attagene cis-factorial RORE reporter, mRNA; actives raise or lower the signal
# Method in brief: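 RORE reporter transcripts reflecting endogenous factor activity were read after 24 h compound exposure of transfected HepG2 cells, using reverse transcription, PCR, fluorescent labelling and capillary electrophoresis sizing. Gain or loss fitted against DMSO.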
# [7] = ATG_M_32_TRANS: Attagene TRANS-FACTORIAL HepG2 Assay for M32 Transcription Factor (Internal Marker) (AID 2282984); details: HepG2 Attagene TRANS M32 internal marker reporter;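 note: transcript level of a background control reporter unit measured by RT-PCR and capillary electrophoresis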
# Method in brief: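 After 24 h dosing of transfected HepG2 cells, total RNA was reverse-transcribed, reporter sequences PCR-amplified, 6-FAM labelled by primer extension and HpaI-digested before capillary electrophoresis. Signal increase over DMSO was fitted.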
# [8] = biological target: human Peroxisome Proliferator-activated Receptor alpha (PPARa), PPARA (gene 5465) (UniProt Q07869); test: ATG_PPARa_TRANS: Attagene TRANS-FACTORIAL HepG2 Assay for human Peroxisome Proliferator-activated Receptor alpha (PPARa) (AID 2283001);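 for AC50: potency for gain of reporter signal over DMSO so agonist or activator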
# Sequence of human Peroxisome Proliferator-activated Receptor alpha (PPARa), PPARA (gene 5465) (Q07869 whole entry, looked up): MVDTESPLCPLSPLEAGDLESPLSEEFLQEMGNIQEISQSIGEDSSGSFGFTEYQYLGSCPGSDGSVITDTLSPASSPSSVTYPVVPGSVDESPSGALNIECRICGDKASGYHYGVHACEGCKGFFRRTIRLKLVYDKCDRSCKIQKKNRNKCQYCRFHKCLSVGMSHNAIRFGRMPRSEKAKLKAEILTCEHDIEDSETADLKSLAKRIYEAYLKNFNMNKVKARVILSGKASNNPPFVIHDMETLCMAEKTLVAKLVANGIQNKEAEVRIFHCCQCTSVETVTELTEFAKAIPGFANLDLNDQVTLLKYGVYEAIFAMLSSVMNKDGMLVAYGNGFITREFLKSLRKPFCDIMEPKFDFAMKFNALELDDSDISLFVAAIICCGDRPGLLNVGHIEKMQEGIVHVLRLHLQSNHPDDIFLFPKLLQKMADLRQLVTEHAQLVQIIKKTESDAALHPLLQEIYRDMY
# Method in brief: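 Cells (HepG2) are transfected with multiple reporter transcription units, exposed to chemical for 24 h, then total RNA is reverse-transcribed and amplified. Labelled products are quantified by capillary electrophoresis; induction is referenced to DMSO.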
# [9] = biological target: Retinoic acid receptor RXR-alpha (Homo sapiens) (UniProt P19793); test: ATG_RXRa_TRANS: Attagene TRANS-FACTORIAL HepG2 Assay for human Retinoid X Receptor alpha (RXRa) (AID 2283012)
# Sequence of Retinoic acid receptor RXR-alpha (Homo sapiens) (P19793 whole entry, looked up, the tested form may be a part): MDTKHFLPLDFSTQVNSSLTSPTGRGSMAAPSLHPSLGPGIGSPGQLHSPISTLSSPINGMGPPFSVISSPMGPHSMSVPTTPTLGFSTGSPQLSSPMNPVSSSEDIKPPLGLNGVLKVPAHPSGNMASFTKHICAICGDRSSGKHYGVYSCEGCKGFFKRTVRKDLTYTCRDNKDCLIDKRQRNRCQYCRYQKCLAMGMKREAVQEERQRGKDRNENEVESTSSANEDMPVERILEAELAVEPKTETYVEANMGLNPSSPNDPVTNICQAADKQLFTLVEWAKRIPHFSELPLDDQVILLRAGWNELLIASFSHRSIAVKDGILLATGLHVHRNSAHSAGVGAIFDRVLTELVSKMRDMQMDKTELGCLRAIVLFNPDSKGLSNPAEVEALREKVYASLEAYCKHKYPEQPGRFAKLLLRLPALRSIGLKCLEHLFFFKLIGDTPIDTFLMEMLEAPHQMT
# Method in brief: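 Measures exogenous chimeric NR-GAL4 activity in transfected HepG2 liver cells after 24 h of dosing. Induced reporter mRNA was detected by RT-PCR with capillary electrophoresis, and gain of signal was analysed against DMSO.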
# [10] = biological target: human Retinoid X Receptor beta (RXRb), RXRB (gene 6257) (UniProt P28702); test: ATG_RXRb_TRANS: Attagene TRANS-FACTORIAL HepG2 Assay for human Retinoid X Receptor beta (RXRb) (AID 2283013)
# Sequence of human Retinoid X Receptor beta (RXRb), RXRB (gene 6257) (P28702 whole entry, looked up, the tested form may be a part): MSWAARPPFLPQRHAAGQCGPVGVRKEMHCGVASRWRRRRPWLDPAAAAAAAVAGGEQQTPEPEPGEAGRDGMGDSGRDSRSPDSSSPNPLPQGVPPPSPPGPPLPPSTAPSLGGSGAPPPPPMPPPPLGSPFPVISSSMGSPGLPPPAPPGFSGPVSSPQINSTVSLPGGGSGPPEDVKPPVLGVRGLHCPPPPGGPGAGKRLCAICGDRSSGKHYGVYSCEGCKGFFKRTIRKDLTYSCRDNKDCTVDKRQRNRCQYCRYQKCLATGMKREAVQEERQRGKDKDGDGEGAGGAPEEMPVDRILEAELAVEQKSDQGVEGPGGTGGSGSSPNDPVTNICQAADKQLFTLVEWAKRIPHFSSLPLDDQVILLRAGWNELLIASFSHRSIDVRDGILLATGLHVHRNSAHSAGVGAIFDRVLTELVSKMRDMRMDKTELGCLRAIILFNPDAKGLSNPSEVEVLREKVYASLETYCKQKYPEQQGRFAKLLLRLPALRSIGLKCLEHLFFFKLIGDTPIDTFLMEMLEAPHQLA
# Method in brief: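 Chimeric receptor-Gal4 activity was assessed in transiently transfected human HepG2 cells after 24 h exposure. Transcripts from GAL4-UAS reporters were quantified by fluorescent RT-PCR and capillary electrophoresis, with DMSO as negative control and baseline.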
# [11] = TOX21_p53_BLA_p2_viability: Viability Assessment in the Tox21 HCT-116 p53 Agonism Beta-lactamase Assay, Phase 2 (AID 2283591);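 note: compound exposure lasted 16 h at 37 °C; actives lower the ATP signal meaning cytotoxicity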
# Method in brief: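 HCT-116 p53-bla cells (4000/well) rested 5 h at 37C, then received compounds in DMSO (217-fold dilution) for 16 h at 37C, 5% CO2. After the CCF4 read, CellTiter-Glo was added; ATP luminescence was read after 30 min at room temperature.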
# [12] = biological target: Cellular tumor antigen p53 (Homo sapiens) (UniProt P04637); test: TOX21_p53_BLA_p3_ratio: Tox21 HCT-116 p53 Agonism Beta-lactamase Assay, Ratio, Phase 3 (AID 2283596)
# Sequence of Cellular tumor antigen p53 (Homo sapiens) (P04637 whole entry, looked up): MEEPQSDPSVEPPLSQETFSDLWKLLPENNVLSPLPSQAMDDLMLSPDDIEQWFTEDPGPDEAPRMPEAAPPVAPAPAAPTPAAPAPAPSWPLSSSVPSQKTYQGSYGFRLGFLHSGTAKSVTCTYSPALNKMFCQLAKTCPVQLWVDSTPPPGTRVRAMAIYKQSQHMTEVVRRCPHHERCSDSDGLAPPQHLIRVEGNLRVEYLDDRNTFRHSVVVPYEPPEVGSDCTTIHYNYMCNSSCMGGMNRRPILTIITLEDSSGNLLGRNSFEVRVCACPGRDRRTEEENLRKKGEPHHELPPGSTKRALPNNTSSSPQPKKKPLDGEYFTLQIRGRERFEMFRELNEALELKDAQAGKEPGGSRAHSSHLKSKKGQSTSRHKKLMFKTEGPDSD
# Method in brief: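 Cells were seeded at 4000/well, rested 5 h at 37C, then dosed with DMSO compound solutions (217-fold dilution) for 16 h. CCF4-AM substrate was loaded for 2 h at room temperature, and the 460/530 nm emission ratio was fitted for gain of signal versus DMSO.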
# [13] = biological target: Cellular tumor antigen p53 (Homo sapiens) (UniProt P04637); test: TOX21_p53_BLA_p5_ratio: Tox21 HCT-116 p53 Agonism Beta-lactamase Assay, Ratio, Phase 5 (AID 2283599)
# Method in brief: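 HCT-116 cells carrying a p53-inducible beta-lactamase reporter were seeded at 4000 cells/well and dosed after 5 h with compound in DMSO (217-fold dilution). After 16 h at 37C, CCF4-AM substrate was added for 2 h, and the 460/530 nm emission ratio was scored as gain-of-signal versus DMSO.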
# [14] = TOX21_p53_BLA_p5_viability: Viability Assessment in the Tox21 HCT-116 p53 Agonism Beta-lactamase Assay, Phase 5 (AID 2283600)
# Method in brief: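 Viability is taken from cellular ATP content, measured by luciferase luminescence in the same wells after the beta-lactamase ratio read. Cells are seeded at 4000 per well and exposed to DMSO-dissolved compounds, diluted 217-fold, for 16 h.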
# [15] = biological target: Cellular tumor antigen p53 (Homo sapiens) (UniProt P04637); test: TOX21_p53_BLA_p4_ratio: Tox21 HCT-116 p53 Agonism Beta-lactamase Assay, Ratio, Phase 4 (AID 2283601)
# Method in brief: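 HCT116 cells carrying an inducible beta-lactamase reporter were plated at 4000 cells/well, rested 5 h, then exposed to compounds in DMSO (217-fold dilution) for 16 h at 37C. CCF4-AM substrate was loaded 2 h at room temperature; 460/530 nm emission ratio scored gain-of-signal versus DMSO.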
# [16] = biological target: Hepatocyte nuclear factor 4-alpha (Homo sapiens) (UniProt P41235); test: ATG_HNF4a_TRANS: Attagene TRANS-FACTORIAL HepG2 Assay for human Hepatocyte Nuclear Factor 4 alpha (HNF4a) (AID 2282982); details: HepG2 HNF4a transactivation reporter, mRNA readout
# Sequence of Hepatocyte nuclear factor 4-alpha (Homo sapiens) (P41235 whole entry, looked up, the tested form may be a part): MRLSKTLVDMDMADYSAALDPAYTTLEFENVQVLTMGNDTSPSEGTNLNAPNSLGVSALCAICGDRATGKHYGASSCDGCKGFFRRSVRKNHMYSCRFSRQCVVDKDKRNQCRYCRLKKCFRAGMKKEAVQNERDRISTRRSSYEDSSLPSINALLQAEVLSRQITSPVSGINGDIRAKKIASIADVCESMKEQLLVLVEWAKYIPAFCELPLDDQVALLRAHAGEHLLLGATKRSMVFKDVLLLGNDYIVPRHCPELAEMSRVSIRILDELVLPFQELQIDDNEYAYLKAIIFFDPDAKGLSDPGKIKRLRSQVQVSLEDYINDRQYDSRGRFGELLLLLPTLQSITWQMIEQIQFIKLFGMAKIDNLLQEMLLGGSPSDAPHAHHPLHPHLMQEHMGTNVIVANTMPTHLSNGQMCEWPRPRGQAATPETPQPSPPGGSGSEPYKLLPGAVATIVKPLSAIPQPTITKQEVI
# Method in brief: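 In this trans-factorial format, a chimeric HNF4a-GAL4 fusion drives a GAL4-UAS reporter in transfected HepG2 liver cells. After 24 h treatment, reporter mRNA induction is measured by RT-PCR with capillary electrophoresis, relative to DMSO.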
# [17] = ATG_PBREM_CIS: Attagene CIS-FACTORIAL HepG2 Assay for human Phenobarbital-responsive Enhancer Module (PBREM) (AID 2282955; active = hit-call score of the fitted dose curve at least 0.9, where 1 is the maximum; inactive = score below 0.9); details: HepG2 PBREM cis-reporter, Attagene multiplexed transcription; actives raise or lower the signal
# Method in brief: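 Endogenous transcription factor activity was read from reporter transcripts in transiently transfected human HepG2 liver cells after 24 h dosing. RT-PCR products were fluorescently labelled, HpaI-cut and sized by capillary electrophoresis; activity fitted bidirectionally against DMSO baseline.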
# [18] = biological target: Nuclear respiratory factor 1 (Homo sapiens) (UniProt Q16656); test: ATG_NRF1_CIS: Attagene CIS-FACTORIAL HepG2 Assay for human Nuclear Respiratory Factor 1 (NRF1) Orphan Gene (AID 2282987; active = hit-call score of the fitted dose curve at least 0.9, where 1 is the maximum; inactive = score below 0.9); details: HepG2 NRF1 cis-element reporter, Attagene multiplex; actives raise or lower the signal
# Sequence of Nuclear respiratory factor 1 (Homo sapiens) (Q16656 whole entry, looked up): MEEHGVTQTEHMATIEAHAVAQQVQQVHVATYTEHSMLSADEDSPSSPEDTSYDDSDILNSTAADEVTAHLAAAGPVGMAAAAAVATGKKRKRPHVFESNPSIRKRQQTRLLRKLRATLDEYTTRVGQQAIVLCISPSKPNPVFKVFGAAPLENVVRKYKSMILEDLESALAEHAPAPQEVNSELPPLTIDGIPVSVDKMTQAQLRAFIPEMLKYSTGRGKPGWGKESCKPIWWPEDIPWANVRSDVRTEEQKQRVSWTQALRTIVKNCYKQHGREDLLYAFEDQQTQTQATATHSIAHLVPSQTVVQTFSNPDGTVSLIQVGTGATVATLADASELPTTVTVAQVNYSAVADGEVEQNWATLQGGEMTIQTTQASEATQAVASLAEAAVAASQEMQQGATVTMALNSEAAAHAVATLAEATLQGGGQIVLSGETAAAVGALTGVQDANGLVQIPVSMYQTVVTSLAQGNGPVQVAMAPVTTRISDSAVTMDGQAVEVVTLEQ
# Method in brief: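 Endogenous NRF1-driven reporter transcription in transfected HepG2 cells after 24 h treatment. Readout: RT-PCR products, 6-FAM labelled and resolved by capillary electrophoresis; changes fitted both directions relative to DMSO.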
# [19] = ATG_NF_kB_CIS: Attagene CIS-FACTORIAL HepG2 Assay for human Nuclear Factor Kappa B (NF-kB) (AID 2282991; active = hit-call score of the fitted dose curve at least 0.9, where 1 is the maximum; inactive = score below 0.9); details: HepG2 Attagene cis-factorial NF-kB reporter mRNA; actives raise or lower the signal
# Method in brief: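 Readout is reporter transcript level, gain or loss versus DMSO, measured 24 h post-dose via RT-PCR, fluorescent labelling and capillary electrophoresis. Human HepG2 liver cells carried transiently transfected CIS reporter constructs reflecting endogenous factors.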
compound,measurement,setting,value
CC(C)n1c(/C=C/[C@@H](O)C[C@@H](O)CC(=O)O)c(-c2ccc(F)cc2)c2ccccc21,outcome,[1],inactive
same,outcome,[2],inactive
same,outcome,[3],inactive
same,outcome,[4],inactive
same,outcome,[5],inactive
same,AC50,[6],55.3 µM (active)
same,outcome,[7],inactive
same,outcome,[8],inactive
same,outcome,[9],inactive
same,outcome,[10],inactive
same,outcome,[11],inactive
same,outcome,[12],inactive
same,outcome,[13],inactive
same,outcome,[14],inactive
same,outcome,[15],inactive
CCCCn1cc[n+](C)c1,outcome,[1],inactive
same,outcome,[2],inactive
same,outcome,[6],inactive
same,outcome,[16],inactive
same,outcome,[9],inactive
same,outcome,[10],inactive
O=C(O)/C=C\C(=O)O,outcome,[2],inactive
same,outcome,[3],inactive
same,outcome,[5],inactive
same,outcome,[17],inactive
same,outcome,[6],inactive
same,outcome,[16],inactive
same,outcome,[7],inactive
same,outcome,[18],inactive
same,outcome,[19],inactive
same,outcome,[9],inactive
CC(C)(Oc1ccc(Cl)cc1)C(=O)O,outcome,[2],inactive
same,outcome,[3],inactive
same,outcome,[5],inactive
same,outcome,[17],inactive
same,outcome,[6],inactive
same,outcome,[16],inactive
same,outcome,[7],inactive
same,outcome,[18],inactive
same,AC50,[8],29.8 µM (active)
same,outcome,[9],inactive
same,outcome,[10],inactive
same,outcome,[11],inactive
same,outcome,[12],inactive
same,outcome,[13],inactive
same,outcome,[14],inactive
same,outcome,[15],inactive
NCc1ccccc1,outcome,[2],inactive
same,outcome,[3],inactive
same,outcome,[4],inactive
same,outcome,[5],inactive
same,outcome,[17],inactive
same,outcome,[6],inactive
same,outcome,[16],inactive
same,outcome,[7],inactive
same,outcome,[18],inactive
same,outcome,[8],inactive
same,outcome,[10],inactive
same,outcome,[11],inactive
same,outcome,[13],inactive
same,outcome,[15],inactive
O=S(=O)(O)c1cccc2ccccc12,outcome,[1],inactive
same,outcome,[3],inactive
same,outcome,[4],inactive
same,outcome,[5],inactive
same,outcome,[6],inactive
same,outcome,[16],inactive
same,outcome,[18],inactive
same,outcome,[8],inactive
same,outcome,[9],inactive
same,outcome,[11],inactive
same,outcome,[12],inactive
same,outcome,[13],inactive
same,outcome,[15],inactive
